The source of these data is PubChem BioAssay.

Assay [1] relates to Human papillomavirus type 1a protein E7 (residues 44-93). The experiment in a line: small molecules binding HPV E7 44-93 – biochemical, small-molecule microarray, residues 44-93, 635 nm fluorescence, primary screen (AID 1108).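 Further: E7 fragment applied at 1 µg/mL in TBST for 1 h at 4 C; score combines spot fluorescence with its signal to noise ratio.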 The settings on record: fluorescence 635 nm, higher = more signal.
Assay [2] in a line: hepatitis C replication reporter changes, two-sided – Huh7 cells, luciferase reporter, HCV replication inhibitor project, primary screen (AID 1109).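 Further: huh7 hepatoma cells harbouring a luciferase neomycin HCV replicon reporter; luciferase luminescence as measure of HCV replicon replication; test concentration not given here.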 The settings on record: Huh7 HCV replicon luciferase reporter, 48 h; higher = more signal.
Assay [3] deals with Left-right determination factor 2 (Homo sapiens) (UniProt O00292). Kind of assay: small molecules binding LEFTY2 protein – biochemical, small-molecule microarray, 635 nm fluorescence scan, primary screen (AID 1110). The settings on record: higher = more signal.
In assay [4] the target is Calmodulin-1 (Homo sapiens) (UniProt P0DP23). Kind of assay: small molecules binding calmodulin-1 with EGTA – biochemical, small-molecule microarray, Cy5-labelled CALM1, profiling panel (AID 1111).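 Further: labelled calmodulin applied in Tris saline Tween buffer holding calcium plus EGTA and DTT.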 To be noted: Cy5-CALM1 binding fluorescence, higher = more signal.
Assay [5] has the same target. Kind of assay: small molecules binding Ca-loaded calmodulin-1 – biochemical, small-molecule microarray, Cy5-labelled CALM1, plus calcium, artefact control for SMM control-protein annotation, profiling panel (AID 1112).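 Further: score merges spot fluorescence with signal to noise from triplicate slides.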 To be noted: Cy5-CALM1 binding fluorescence, higher = more signal.
The nature of assay [6]: probe aWnt5a binding to arrayed compounds – biochemical, biotinylated probe, 635/667 nm fluorescence, primary screen (AID 1113).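 Further: score merges 667 nm fluorescence intensity with signal-to-noise per printed feature.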 To be noted: small-molecule microarray, higher = more signal.
The nature of assay [7]: probe aShh binding to arrayed compounds – biochemical, biotinylated probe, 635/667 nm fluorescence, primary screen (AID 1114).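 Further: probe is biotin-labelled aShh protein from a stem cell growth factor screen; measures binding of labelled protein to compounds printed on the slide; score merges feature fluorescence at 667 nm with signal-to-noise.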 To be noted: small-molecule microarray, higher = more signal.
Assay [8] is described as follows: probe aNog binding to arrayed compounds – biochemical, biotinylated probe, 635/667 nm fluorescence, primary screen (AID 1115).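 Further: probe is biotinylated aNog protein used at 0.15 µg/mL for 1 h at 4 C; z-score combines 667 nm fluorescence of each spot with its signal to noise.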 The settings on record: small-molecule microarray, higher = more signal.
In assay [9] the target is Torsin-1A-interacting protein 1 (Homo sapiens) (UniProt Q5JTV8). Kind of assay: compound microarray binding of lysate hLAP1 – cell lysate, small-molecule microarray, COS7 lysate, 635/667 nm fluorescence, primary screen (AID 1116). To be noted: 635 nm fluorescence, higher = more signal.
Assay [10] addresses Alpha-bungarotoxin (Bungarus multicinctus) (UniProt P60615). Kind of assay: compounds binding labelled alpha-BTX control protein – biochemical, small-molecule microarray, Alexa647 label, 635/667 nm fluorescence, artefact control for SMM control protein annotation, profiling panel (AID 1117). To be noted: alpha-BTX-A647 binding fluorescence, higher = more signal.

Sequence of Alpha-bungarotoxin (Bungarus multicinctus) (P60615 whole entry, looked up): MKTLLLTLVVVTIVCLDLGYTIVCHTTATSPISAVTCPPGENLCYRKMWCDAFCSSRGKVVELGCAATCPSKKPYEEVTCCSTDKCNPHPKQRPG
Sequence of Left-right determination factor 2 (Homo sapiens) (O00292 whole entry, looked up): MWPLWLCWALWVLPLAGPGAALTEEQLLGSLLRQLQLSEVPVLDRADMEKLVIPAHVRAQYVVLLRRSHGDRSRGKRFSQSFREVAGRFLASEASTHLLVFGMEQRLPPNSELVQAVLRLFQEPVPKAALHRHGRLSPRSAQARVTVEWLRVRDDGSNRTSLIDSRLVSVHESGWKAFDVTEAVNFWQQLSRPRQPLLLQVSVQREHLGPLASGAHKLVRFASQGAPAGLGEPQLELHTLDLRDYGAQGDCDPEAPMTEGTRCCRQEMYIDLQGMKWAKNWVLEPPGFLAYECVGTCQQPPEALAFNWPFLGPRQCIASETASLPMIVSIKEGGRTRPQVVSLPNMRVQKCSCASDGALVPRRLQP
Sequence of Torsin-1A-interacting protein 1 (Homo sapiens) (Q5JTV8 whole entry, looked up): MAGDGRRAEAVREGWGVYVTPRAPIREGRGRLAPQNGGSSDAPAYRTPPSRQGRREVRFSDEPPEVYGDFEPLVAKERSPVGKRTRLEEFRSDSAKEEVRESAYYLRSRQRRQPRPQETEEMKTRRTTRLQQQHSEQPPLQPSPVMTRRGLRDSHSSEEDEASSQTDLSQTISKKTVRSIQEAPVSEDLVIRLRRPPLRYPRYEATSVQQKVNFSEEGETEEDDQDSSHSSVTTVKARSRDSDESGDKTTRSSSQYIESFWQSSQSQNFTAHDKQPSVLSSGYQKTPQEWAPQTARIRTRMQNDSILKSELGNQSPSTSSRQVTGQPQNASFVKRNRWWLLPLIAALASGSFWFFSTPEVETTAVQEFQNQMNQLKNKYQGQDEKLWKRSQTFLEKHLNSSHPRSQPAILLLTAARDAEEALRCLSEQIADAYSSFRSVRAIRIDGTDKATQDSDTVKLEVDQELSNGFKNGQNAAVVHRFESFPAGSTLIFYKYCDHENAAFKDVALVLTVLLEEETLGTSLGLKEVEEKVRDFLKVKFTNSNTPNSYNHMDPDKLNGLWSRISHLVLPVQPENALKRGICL

In the case of `CCOC(=O)C[C@H]1[C@H](OC(=O)Cc2ccc3c(c2)OCO3)[C@@H](NC(=O)C2CCCCC2)c2cc(OCCCO)ccc2N1C(=O)c1ccccc1`, the composite z-score in assay [1] is 0.232; in [3], -0.684; in assay [4], 0.379; in [5], 0.389; in [6], -0.1; in assay [7], -0.147. The composite z-score was -0.272 in assay [8], 0.653 in assay [9] and 0.262 in assay [10]. This compound also registered a z-score in [2] of -0.509.
As for `N[C@@H](Cc1ccccc1)C(=O)NCc1cn(Cc2ccccc2)nn1`, the composite z-score is -0.132 in assay [1]; 0.167 in assay [3]; -0.761 in assay [4]; -0.232 in [5]; -0.119 in assay [6]; -0.0904 in [7]. In addition, the composite z-score in assay [8] was -0.245; in assay [9], 0.775; in assay [10], 1.11. The same compound registered a z-score in assay [2] of 0.0943.
`C[N+](C)(C)CCCCCCNC(=O)[C@@H]1C[C@@H]2C(=O)N3CCC[C@H]3C(=O)N2[C@@H]1c1ccc(O)cc1`: the composite z-score is 0.279 in [1]; 0.994 in [3]; -0.31 in assay [4]; -0.887 in assay [5]; -0.0239 in [6]; -0.138 in assay [7]. For the same compound, the values for the composite z-score in [8], in [9] and in [10] were -0.29, 0.531 and 0.341, respectively. In assay [2], this compound came in with a z-score of 0.501.
As to `COCCCNC(=O)[C@@]1(CCC(=O)OC(C)(C)C)N=C(c2ccc(OCCCO)cc2)O[C@H]1c1ccccc1N=[N+]=[N-]`, the composite z-score is 0.515 in [1]; 0.473 in [3]; 2.01 in assay [4]; 0.807 in assay [5]; 0.302 in assay [6]; 0.0326 in assay [7]. For the same compound, the values for the composite z-score in assay [8], in assay [9] and in assay [10] were -0.261, 2.32 and 1.71, respectively. In [2], this compound had a z-score of 1.46.
As to `CCOC(=O)[C@@H]1CCCCN1C(=O)C(=O)OC`, the composite z-score was 0.5 in [1]; 0.449 in [3]; -0.499 in assay [4]; -0.305 in [5]; -0.0684 in assay [6]; -0.0904 in [7]. Moreover, the results for the composite z-score in [8], in assay [9] and in [10] were -0.158, -0.274 and 0.154, respectively. Also, the z-score in assay [2] was -0.583.
As for `O=C(NCCN1CCOCC1)[C@@H]1c2ccccc2C(=O)N(Cc2ccccc2Cl)[C@H]1c1ccc(CO)cc1`, the composite z-score in [1] was -0.388; in assay [3], -0.341; in [4], -0.635; in [5], -0.725; in [6], 0.0491; in assay [7], -0.471. Moreover, the composite z-score in [8] was 0.414; in assay [9] it was -0.815; in assay [10], 0.27. For the same compound, the z-score in assay [2] is -0.786.
Consider `[N-]=[N+]=Nc1ccccc1[C@@H]1OC(c2ccc(OCCCO)cc2)=N[C@]1(Cc1ccccc1)C(=O)N1CCCCC1`, for which the composite z-score stood at 1.46 in assay [1]; 0.0418 in assay [3]; 1.43 in assay [4]; 0.748 in [5]; 0.0484 in [6]; 0.337 in assay [7]. The values for the composite z-score in assay [8], in assay [9] and in assay [10] were 1.37, 1.57 and 1.25, respectively. In assay [2], this compound gave a z-score of -2.57.
Take `CCCCCCCCCC(O)C1C=CC2C(=O)N(c3ccccc3)C(=O)C2N1Nc1cc(OC)c(OC)c(OC)c1` (stereo not given): the composite z-score is 0.903 in assay [1]; -1.12 in assay [3]; 1.01 in assay [4]; 1.03 in assay [5]; -0.0685 in [6]; 0.239 in assay [7]. For the same compound, the composite z-score is 0.641 in assay [8], 0.559 in assay [9] and 0.774 in assay [10]. Besides, the z-score in [2] is -2.58.
`CCOC(=O)C1=C[C@@H](C(C)C)N(S(=O)(=O)c2ccc(C)cc2)[C@H]1c1ccc(C(F)(F)F)cc1`: the composite z-score was 1.4 in assay [1]; 0.499 in assay [3]; 1.07 in assay [4]; -0.0824 in [5]; -0.0607 in [6]; 0.296 in assay [7]. In addition, the composite z-score in assay [8] worked out at 0.868; in assay [9], 0.76; in [10] it was 1.06. Besides, the z-score in assay [2] was -0.972.
`C=C[C@@H](OC)[C@H](OC(=O)Nc1ccc(OC)cc1)c1ccc(O)c(F)c1`: the composite z-score in assay [1] is 0.392; in assay [3] it was -0.227; in [4], -1.84; in assay [5], -1.47; in assay [6], -0.208; in [7], 0.0796. Moreover, the composite z-score is -0.834 in [8], 0.302 in [9] and -0.839 in assay [10]. The z-score in assay [2] was 0.859.
With `COc1cc2c(cc1O)C=[N+](Cc1sc3ccccc3c1Cl)CC2`, the composite z-score in assay [1] is -0.429; in assay [3] it was 0.324; in assay [4] it was -0.0659; in assay [5], 0.0401; in assay [6], -0.0403; in assay [7] it was -0.0626. For the same compound, the results for the composite z-score in assay [8], in [9] and in assay [10] were 0.162, 0.25 and 0.252, respectively. Moreover, the z-score in assay [2] was -1.57.
In the case of `[N-]=[N+]=Nc1ccccc1C[C@@]1(C(N)=O)N=C(c2ccc(OCCCO)cc2)O[C@@H]1c1ccccc1N=[N+]=[N-]`, the composite z-score is 1.03 in [1]; -0.0762 in assay [3]; 1.51 in assay [4]; 0.827 in [5]; -0.132 in assay [6]; 0.0948 in assay [7]. For the same compound, the values for the composite z-score in [8], in [9] and in [10] were -0.722, 1.01 and 1.09, respectively. Moreover, the z-score in [2] was -2.35.
